Measurements as given in PubChem BioAssay (Tox21).
Inconclusive results are not listed. A call without a number means that no potency is given here. Active and inactive are the calls of the source. The call rests on the fitted dose curve; in most records, active means well fitted activation curve with a large enough effect in the repeat runs; inconclusive means weak or mixed curves; inactive means flat fitted curve, though single readings scatter.

Assay: A CellTox Green Cytotoxicity Assay to monitor cytotoxicity in HEK293 cells - 8 hour (AID 1224884); further: nearly all actives have a fitted effect of over 35% in size
Settings: CellTox Green fluorescence; series mostly up to 76.8 µM
Excerpt: National Center for Advancing Translational Sciences [NCATS]
NIH Chemical Genomics Center [NCGC]
U.S. Environmental Protection Agency [EPA]
National Institutes of Environmental Health Sciences [NIEHS]
National Toxicology Program [NTP]
Cell-based models are critical for drug discovery. Determining the natural cytotoxic effects resulting from test compounds is an essential research activity. A CellTox Green Cytotoxicity Assay to monitor cytotoxicity in real time of continues cell culture during 40 hours of the compound treatment was used to screen Tox21 10K library compounds in Hek293 cells. CellTox Green Cytotoxicity Assay is a nonlytic, homogeneous, biofluorescent method to measure cytotoxicity in cell culture after experimental manipulation. The assay system uses a proprietary asymmetric cyanine dye that is excluded from viable cells but preferentially stains the dead cell's DNA. […] Viable cells produce no appreciable increases in fluorescence. Therefore, the fluorescence signal produced by the binding interaction with dead cell DNA is proportional to cytotoxicity.
The mixture of Hek293 cell suspension and reagents were dispensed at 600cells/6 ul/well in 1536-well tissue culture treated black solid bottom plates using a Multidrop dispenser. After the assay plates were incubated at a 37 C/5% CO2 incubator for 5 hours, 23 nL of compounds dissolved in DMSO, positive and negative controls was transferred to the assay plate by a pintool work station. The plates were incubated at 37 C for 40 hours. The fluorescence intensity were measured at 0h, 8h, 16h, 24h, 32h and 40h time points using ViewLux plate reader during compound treatment.

Compound | Potency
CCN(CC)CCNC(=O)c1ccc(N)cc1 | inactive
O=C(O)C1=NN(c2ccc(S(=O)(=O)O)cc2)C(=O)C1 | inactive
COc1ccccc1[N+](=O)[O-] | inactive
Cc1cc(C)cc(O)c1 | inactive
CC(C=O)Cc1ccc(C(C)(C)C)cc1 (stereo not given) | inactive
CS(=O)(=O)c1ccc(Cl)cc1 | inactive
CCOC(=O)CC(=O)OCC | inactive
CC(=O)C(C)C | inactive
Cc1cccc(C)c1[N+](=O)[O-] | inactive
N[C@@H](Cc1cc(I)c(Oc2ccc(O)c(I)c2)c(I)c1)C(=O)O | inactive
COC(=O)OC | inactive
Cc1ccc(Cl)cc1 | inactive
COc1c(Cl)ccc(Cl)c1C(=O)O | inactive
CC1=CC(=O)CC(C)(C)C1 | inactive
CC/C(C)=N/O | inactive
NC(N)=S | inactive
CCn1cc(C(=O)O)c(=O)c2cc3c(cc21)OCO3 | inactive
CC(C)c1ccc(C(C)C)cc1 | inactive
c1cnc2c(c1)ccc1cccnc12 | inactive
COc1ccc([C@@H]2CC(=O)c3c(O)cc(O[C@@H]4O[C@H](CO[C@@H]5O[C@@H](C)[C@H](O)[C@@H](O)[C@H]5O)[C@@H](O)[C@H](O)[C@H]4O)cc3O2)cc1OC | inactive

Compound | Potency
COC(=O)CCCCC(=O)OC | inactive
CCCCC(=O)O | inactive
CC(CN1c2ccccc2Sc2ccccc21)N(C)C (stereo not given) | inactive
CCCN(CCC)C(=O)SCC | inactive
CC(=O)OCc1ccc2c(c1)OCO2 | inactive
O=Cc1ccc(CO)o1 | inactive
C=C1C[C@]23C[C@@]1(O)CC[C@H]2[C@@]12C=C[C@H](O)[C@@](C)(C(=O)O1)[C@H]2[C@@H]3C(=O)O | inactive
O=C1OC(=O)c2c(Cl)c(Cl)c(Cl)c(Cl)c21 | inactive
C[n+]1ccn(CCO)c1 | inactive
CC(=O)OC/C=C(\C)CCC=C(C)C | inactive
CCCCCCCCCCCCCC(=O)O | inactive
N#CCC(=O)O | inactive
CC(COCC(C)OC(=O)c1ccccc1)OC(=O)c1ccccc1 (stereo not given) | inactive
CC(O)CNCC(C)O (stereo not given) | inactive
Cc1ccncc1 | inactive
C=CC(C)(C)C | inactive
O=C1CCCCCCCCCCC1 | inactive
CCCCCCCC(=O)O | inactive
CN1CCCC1=O | inactive
CC(=O)OC(C)(C)C1CC=C(C)CC1 (stereo not given) | inactive
